Compound activity (PubChem BioAssay)
An excerpt weighted towards active compounds, which were near 6.2% of everything screened.
LASV entry inh: Lassa virus entry inhibition; AID 540256; Lassa virus pseudotype entry inhibition, cell reporter; 1.2% of 300,000 active; Potency, µM (series often up to 37.9 µM), inactives show at the top dose activity change, negative = inhibition, usual class: inhibitors; calls by dose curve; tested in HEK293 cells; note: potency is the fitted concentration of half-maximal effect; nearly all actives have a fitted effect of over 50% in size
Marburg entry inh: blocks Marburg virus binding to or entry into cells. Potency, µM (titrated, usually from 37.8 µM), without a hit: top-dose activity change, negative = inhibition, most hits filed as inhibitors. 1.8% of 300,000 active. Marburg virus pseudotyped entry inhibition, cell reporter; calls by dose curve; tested in HEK293 cells; note: potency is the fitted concentration of half-maximal effect
FMDV antiviral: blocks foot and mouth disease virus; FMDV antiviral cell-based qHTS; Potency, µM (highest dose often 57.9 µM), without a hit: at the highest dose activity change, negative = inhibition, actives largely listed as inhibitors; 1.2% of 410,000 active; AID 1159524; calls by dose curve; tested in HEK293T cells; note: read-out not given here; potency is the fitted concentration of half-maximal effect; nearly all actives have a fitted effect of over 45% in size
HCMV antiviral: human cytomegalovirus inhibition; AID 1259415; activity change, negative = inhibition, % at 57.5 µM; 4.5% of 410,000 active; HFF cells, HCMV-luciferase reporter, 72 h; hits give low values; in the data active = activity change below about -60%; inconclusive = no clear call, values can overlap the other calls; inactive = above about -39%
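HFF cells seeded 16 h at 37C, treated with compounds, infected with luciferase-reporter HCMV at MOI 1 PFU/cell; luciferase read at 72 h post infection, normalized to buffer-only and Salinomycin controls.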
* = called active by the depositor; ? = inconclusive; / = no result given; [ ] = another dose, or the depositor's remark. % is set by controls: 0 for no effect and ±100 for the full control effect.

SMILES	LASV entry inh	Marburg entry inh	FMDV antiviral	HCMV antiviral
COc1cccc(NC(=O)c2c(-c3ccc(C)cc3)nnc3ccccc23)c1	15%[46.1 µM]	/	34%	0
CC(C)(C)OC(=O)N(CCc1ccccc1)Cc1ccc(OCc2cccc(NC(=O)C3CC3)c2)cc1	/	/	22µM*	?
c1ccc(-c2nc(-c3cccs3)c(NC3CCCCC3)o2)cc1	/	-19%[14.2 µM]	/	/
Cn1c(C(=O)N2CCCC2)cc2c(=O)n(C)c3ccccc3c21	/	/	-2%	-7
Cc1ccc(-c2nnc(NCc3nc4ccccc4[nH]3)c3ccccc23)cc1S(=O)(=O)N(C)C	18µM*	?	?	-32
Cc1cc(NC(=O)c2ccoc2C)ccc1Br	/	/	20%	-37
COc1ccc(NC(=O)c2cc3c(-c4ccccc4F)nn(C)c3s2)c(OC)c1	-27%[46.1 µM]	9%[46.1 µM]	0%	-18
COC(=O)c1ccc(NC(=O)COc2cccc3c2OC(C)(C)C3)cc1	-9%[46.1 µM]	-18%	-28%	-4
OC(COc1ccc(CNCCc2ccc(C(F)(F)F)cc2)cc1)CN1CCCCC1 (configuration not stated)	?	?	-22%	-80*
Cc1nc(CN(C)C(=O)c2cc(COc3ccc4ncccc4c3)on2)cs1	?	?	?	-65*
Cc1cccc(N2CCN(C(=S)c3ccccc3)CC2)c1	-7%	?	-18%	-27
Cc1c(NC(=O)C2CCCN(S(=O)(=O)c3cnc[nH]3)C2)c(=O)n(-c2ccccc2)n1C (configuration not stated)	/	-2%	-19%	95
COc1ccccc1N(C)S(=O)(=O)c1ccc(Cl)c(C(=O)OCc2c(C)noc2C)c1	11µM*	?	?	-31
CCOC(=O)Cc1csc(NC(=O)CCc2ccc(S(=O)(=O)N3CCOCC3)cc2)n1	-26%	-2%	/	26
O=C1Nc2ccccc2/C1=C/c1ccccc1F	1%[46.1 µM]	-8%[46.1 µM]	-10%	18
N#Cc1cccc(NC(=O)CSc2nc3c(cc2C#N)N2CCC3CC2)c1	?	?	40%	-83*
COC(=O)[C@H](COC(C)(C)C)NC(=O)O[C@@H]1C(=O)c2cc(OC)ccc2O[C@H]1c1ccc(OC)c(Br)c1	/	-47%[14.2 µM]	/	/
CN(C)S(=O)(=O)n1cc(/C=C(\NC(=O)c2ccccc2F)C(=O)NCCCN2CCOCC2)c2ccccc21	/	/	-11%	-12
CC1CCN(C(=O)COC(=O)c2n[nH]c(=O)c3ccccc23)CC1	/	/	1%	1
O=C(C1CCCN(S(=O)(=O)c2cccc3nsnc23)C1)N1CCN(c2ccccn2)CC1 (configuration not stated)	-54%	?	28µM*	-65*
COC(=O)c1ccc2nc(Nc3nc4ccc(F)cc4s3)sc2c1	6.3µM*	0.79µM*	?	-85*
COC(=O)c1ccc(NC(=O)CCc2nnc3ccc(N4CCC5(CC4)OCCO5)nn23)cc1	-17%[46.1 µM]	8%[46.1 µM]	28µM*	-16
C=CCn1c(SCCOc2ccc(OC)cc2)nnc1C(C)NC(=O)c1ccc(OC)cc1 (configuration not stated)	-2%	-4%	11%	11
COc1ccc(F)cc1C(=O)C1CCCN(Cc2cn(C)c3ccccc23)C1 (configuration not stated)	?	15µM*	-21%	-27
O=C(Nc1ccc(-n2ccc(C(F)(F)F)n2)cc1)Nc1cccc(Cl)c1	/	/	/	-84*
SMILES	LASV entry inh	Marburg entry inh	FMDV antiviral	HCMV antiviral
Cc1cc(C)cc(Cn2c3ccc(NC(=O)NCCc4cccs4)cc3c(=O)n2C)c1	/	/	57%	8
Cc1nn2c(=O)cc(COC(=O)c3ccc(NC(=O)C4CCCCC4)cc3)nc2s1	4%[46.1 µM]	/	11µM*	-65*
Cc1nc2ccc(C(C(F)(F)F)(C(F)(F)F)C(F)(F)F)cc2[nH]1	16µM*	-19%	0%	-2
CCOc1ccc(-c2cc(C(=O)N/N=C(\C)c3cccnc3)c3ccccc3n2)c(OCC)c1	?	4µM*	8%	-36
CC1=Nc2ccccc2N=C(NC(=O)CSC(=S)N2CCN(C)CC2)C1c1ccccc1 (configuration not stated)	-14%	?	-17%	99
CCC(=O)N=c1sc2c(OC)ccc(OC)c2n1C	/	/	-13%	5
O=C(c1cnccn1)N1CCN(S(=O)(=O)c2ccc3ccccc3c2)CC1	-1%	10%	-32%	-17
COc1ccc(C)cc1NC(=O)Cn1c(=O)ccc2cc(S(=O)(=O)N3CCC(C)CC3)ccc21	2%[46.1 µM]	/	-28%	-114*
Cc1c(Cl)cccc1Nc1sc(C(=O)c2ccccc2)c(N)c1S(=O)(=O)c1ccccc1	?	?	6%	-3
Cc1cccc(C)c1NC(=O)CCCSc1nnc(-c2ccc(Cl)cc2)n1-c1ccccc1	?	?	14µM*	-80*
CC(=O)Oc1ccc(C2=Cc3ccc(OC(C)=O)cc3OC2C)cc1 (configuration not stated)	6.3µM*	?	7%	?
O=C(Nc1cccc(-c2nnc(-c3ccco3)o2)c1)c1ccccc1	-26%[46.1 µM]	?	-27%	-2
O=C(c1ccc(F)cc1)N1CCC(C(=O)N2CCN(Cc3ccc4c(c3)OCO4)CC2)CC1	8%	-2%	-24%	-1
CCS(=O)(=O)c1ncc(Cl)c(C(=O)N2CCN(c3cccc(Cl)c3)CC2)n1	?	5.6µM*	14µM*	-101*
Oc1cccc(C2c3[nH]c4ccccc4c3CCN2Cc2ccc3c(c2)CCO3)c1 (configuration not stated)	?	3.2µM*	-26%	-21
COc1ccccc1N(CC(=O)Nc1cc(C)on1)S(=O)(=O)c1cccc(C(F)(F)F)c1	/	/	-3%	-64*
Cc1ccc(Cc2nc3ccccc3n2C(CCc2ccccc2)c2nc3ccccc3[nH]2)cc1 (configuration not stated)	/	/	-13%	17
CCC1CCCCN1CCCNC(=O)CSc1nc2nc(C)c(Cc3ccc(C)cc3)c(C)n2n1 (configuration not stated)	?	11µM*	-9%	-33
Cc1sc(NC(=O)Cn2c(=O)oc3ccccc32)nc1-c1ccc(Cl)cc1	2%	-9%	-8%	-61*
Cc1nc(Cl)sc1C(=O)Nc1ccccc1Cl	/	/	14%	5
CC(=O)c1ccc(N2CCN(S(=O)(=O)c3ccc4c5c3CC(=O)N5CC(C)S4)CC2)cc1 (configuration not stated)	/	/	14µM*	/
COc1cccc(OC)c1C(=O)NC(=S)Nc1cccc(NC(=O)c2ccco2)c1	13%	?	-27%	-61*
O=C(CS(=O)c1ccc(F)cc1)Nc1ccccc1Cl (configuration not stated)	-2%	24%[46.1 µM]	14%	-77*
CCOC(=O)c1c(NC(=O)C(NCCN(C)C)c2ccccc2)sc2c1CCCC2 (configuration not stated)	11µM*	?	-16%	-26
CCOC(=O)C(=O)N1CCC(Cc2ccccc2)CC1	7%	16%[46.1 µM]	1%	-32
SMILES	LASV entry inh	Marburg entry inh	FMDV antiviral	HCMV antiviral
Nn1cnc2c(c1=O)C1(CCCCC1)Cc1ccccc1-2	2%	?	?	-6
Cc1cccnc1NC(=O)c1sc2ccccc2c1Cl	?	?	-8%	45
Nc1ncnc(Sc2ccccc2)c1[N+](=O)[O-]	5%	1%	-6%	-20
Cc1c(Cl)cnc(NC(=O)COC(=O)c2nn(C)c(=O)c3ccccc23)c1Cl	/	-9%	-16%	-34
COc1cccc(CNC(=O)c2[nH]c3cc(C)ccc3c2Sc2ccccc2)c1	-8%[46.1 µM]	-23%[46.1 µM]	6%	-63*
O=C(NCc1cccs1)c1ccc(Cn2c(SCc3cccc(F)c3)nc3cccnc32)cc1	?	/	-7%	-70*
